According to the supplement of paper PMC6555819:

Legend:
Assay in all cases: PBM binding z-score (relative to random genomic background probes); higher = stronger binding; sequences stand for … in GC…GCGATTGACAGCGTAGAATGAAGG
[1] = system: PPARg:RXRa DBDmut IVT, anti-RXR (DBD mutation: RXRa K156A/R161A, NR concentration 270 nM, RXRa partner concentration 90 nM)
In short: (§1)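 Binding buffer was PBS pH 7.4 with 2% milk, 0.02% Triton X-100, 1 mM DTT, 0.2 mg/mL BSA and 0.4 mg/ml salmon testes DNA. In it, ligand-free nuclear receptor dimers were incubated 1 h on custom Agilent 4×180K protein-binding microarrays carrying double-stranded probes. Antibodies against each partner (one per run) detected binding, and z-scores were calculated against random background probes after regression normalization of scanned fluorescence.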

[2] = system: PPARg:RXRa IVT, anti-PPARg (NR concentration 270 nM, RXRa partner concentration 90 nM)
In short: as §1

[3] = system: PPARg DBDmut:RXRa IVT, anti-PPARg (DBD mutation: PPARg1 K132A/R137A, NR concentration 270 nM, RXRa partner concentration 90 nM)
In short: as §1

[4] = system: PPARg DBDmut IVT, anti-PPARg (DBD mutation: PPARg1 K132A/R137A, NR concentration 270 nM)
In short: as §1

[5] = system: PPARg homodimer (NR concentration 180 nM)
In short: as §1

[6] = system: PXR:RXRa (NR concentration 270 nM, RXRa partner concentration 90 nM)
In short: as §1

[7] = system: PXR homodimer (NR concentration 270 nM)
In short: as §1

[8] = system: RARa:RXR (NR concentration 270 nM, RXRa partner concentration 90 nM)
In short: as §1

[9] = system: RARa homodimer (NR concentration 270 nM)
In short: as §1

[10] = system: RARb:RXRa (NR concentration 270 nM, RXRa partner concentration 90 nM)
In short: as §1

[11] = system: RARb homodimer (NR concentration 270 nM)
In short: as §1

[12] = system: RARg homodimer (NR concentration 270 nM)
In short: as §1

[13] = system: RXRa DBDmut IVT, anti-RXR (DBD mutation: RXRa K156A/R161A, NR concentration 90 nM)
In short: as §1

[14] = system: RXRa homodimer (NR concentration 180 nM)
In short: as §1

[15] = system: THRa homodimer (NR concentration 90 nM)
In short: as §1

[16] = system: VDR:RXRa (NR concentration 270 nM, RXRa partner concentration 90 nM)
In short: as §1

[17] = system: VDR homodimer (NR concentration 270 nM)
In short: as §1

[18] = system: THRa:RXRa (NR concentration 90 nM, RXRa partner concentration 90 nM)
In short: as §1

[19] = system: RARg:RXRa (NR concentration 270 nM, RXRa partner concentration 90 nM)
In short: as §1

| Sequence | PBM binding z-score [1] | PBM binding z-score [2] | PBM binding z-score [3] | PBM binding z-score [4] | PBM binding z-score [5] | PBM binding z-score [6] | PBM binding z-score [7] | PBM binding z-score [8] | PBM binding z-score [9] | PBM binding z-score [10] | PBM binding z-score [11] | PBM binding z-score [12] | PBM binding z-score [13] | PBM binding z-score [14] | PBM binding z-score [15] | PBM binding z-score [16] | PBM binding z-score [17] | PBM binding z-score [18] | PBM binding z-score [19] |
| --- | --- | --- | --- | --- | --- | --- | --- | --- | --- | --- | --- | --- | --- | --- | --- | --- | --- | --- | --- |
| CAAACTAGGTCACAGGGGTCAAAGTCCGTGCGTA | 8.38 | 9.12 | 4.98 | 3.18 | 3.99 | 6.9 | 8.47 | 8.18 | 1.96 | 5.46 | 5.94 | 7.58 | 3.6 | 8.57 | 3 | 8.24 | 7.07 |  |  |
| TAGCCTAGGTCATGCGGGCCAGCATAGTGTCGGC | 1.81 | 2.94 | 0.0937 | -0.357 | 1.08 | 1.52 | -0.642 | 2.1 | -0.53 | 3.59 | 2.9 | 4.27 | 0.374 | 3.13 | 0.747 |  | 0.502 | 3 |  |
| GCTGCTAGGTCATGTTGGTCAGCTAACGGGTACG | 4.28 | 3.3 | 0.275 | 1.15 | 2.55 | 1.49 | -0.31 | 2.42 | 0.287 | 3.69 | 3.21 | 4.33 | 1.85 | 2.51 | 1.39 |  | 1.44 | 2.83 |  |
| CCTCGGAGGTCAGAAGGTCAGAGCTGTCCGCTTT | 2.53 | 3.5 | -1.11 | -1.86 | 5.71 | 4.71 | 0.603 | 6.73 | 0.835 | 5.16 | 5.21 | 7.12 | 2.31 | 6.44 | 0.451 |  | 1.47 | 3.41 |  |
| ACTCGGAGGACAAAGGTCACAGCTACGCCAGTGA | 1.61 | 4.71 | 0.569 | -0.0483 | 5.62 | 5.5 | 0.867 | 6.75 | 3.36 | 5.12 | 5.26 | 6.99 | 1.55 |  | 1.62 | 4.95 | 2.46 | 4.23 |  |
| TAGCCTAGGTCATTTGGCCAGTATAGTACGCATC | 1.38 | 2.47 | 0.221 | 0.0367 | 0.566 | 1.61 | -0.0591 | 2.08 | -0.227 | 3.67 | 2.59 | 4.08 | 1.99 | 2.73 | 0.679 |  | 1.27 | 2.65 |  |
| CCCCGGAGGACAGAAGGTCAGAGCTGTCCGCTTT | -0.634 | -0.0521 | -2.12 | -1.93 | 1.56 | 1.25 | -0.156 | 1.87 | 0.0931 |  | 3.7 | 3.26 | -0.968 | 1.78 | 0.211 | 0.723 | 0.277 | 2.21 | 3.27 |
| CGTCCGAGGTCAATGCTAGGTCAGTGAAAGCATT | 3.56 | 4.42 | -0.103 | -0.0468 | 4.53 | 5.62 | 2.14 | 6.71 | 0.652 | 5.17 | 4.93 | 6.71 | 4.03 | 6.61 | 2.97 |  | 4.57 | 4.6 |  |
